Inconclusive results are not listed. The source made the active and inactive calls. Unless noted, calls come from the whole dose curve; as a rule, active = well fitted curve in the direction sought with a large enough effect; inconclusive = small, poorly fitted or top-dose-only effect, or another doubt; inactive = no such curve, though single readings can be large; an effect the other way counts as inactive or inconclusive.
Experiments:
[1] = biological target: Arylsulfatase A (Homo sapiens) (UniProt P15289); experiment: qHTS screen for enhancers of Arylsulfatase A (ASA1): LOPAC Validation Assay (AID 720538); conditions: ASA enzyme activity, LOPAC qHTS enhancer assay; series mostly up to 57.5 µM; note: potency is the fitted concentration of half-maximal effect
Summary of the method: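 First, ASA-I179S fibroblasts from an MLD patient adhered for 6 hrs. Next, compounds were added for 48h. Then pNCS substrate (0.5mM final) with lysis buffer reacted 14h at room temperature before NaOH stop and fluorescence measurement.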

[2] = qHTS for compounds that reverse cellular toxicity of Amyloid beta (A-beta) peptide in yeast: LOPAC Validation Assay (AID 720559); conditions: yeast expressing A-beta; series mostly up to 46.1 µM;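 note: plate controls were DMSO for no effect and equimolar ferric chloride plus clioquinol rescue for full effect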
Summary of the method: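 Activity is expressed relative to DMSO and an equimolar ferric chloride/clioquinol mix. Compounds were pinned into medium with A-beta-expressing yeast, grown 48 hr at 30 C, then read by absorbance at 600 nm.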

[3] = qHTS for Activators of Parkin Expression: LOPAC Validation Assay (NLuc Reporter) (AID 720572); conditions: Parkin promoter NanoLuc reporter cells, luminescence; series mostly up to 46.1 µM
Summary of the method: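 Compound effects on Parkin promoter activity were measured as NanoLuc luminescence after 24 h at 37 C. The neuronal reporter line also carried FLuc, which was read first. LOPAC compounds were tested at 7 concentrations, with normalization to DMSO (0%) and positive control (100%).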

[4] = qHTS for Activators of Parkin Expression: LOPAC Validation Assay (FLuc Reporter) (AID 720573); conditions: Cell line, PRKN promoter firefly luciferase reporter; series mostly up to 46.1 µM
Summary of the method: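 A neuronal cell line harbouring FLuc and NLuc reporters behind the Parkin promoter was exposed to compounds for 24 h. Firefly luciferase signal, measured after 10 min with detection reagent, was scaled to DMSO and positive-control wells.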

[5] = biological target: Tyrosine-protein kinase Yes (Homo sapiens) (UniProt P07947); experiment: qHTS for small molecule inhibitors of Yes1 kinase: Primary Screen (AID 686947); conditions: Yes1 kinase biochemical qHTS inhibition; note: potency is the fitted concentration of half-maximal effect; nearly all actives have a fitted effect of over 60% in size
Summary of the method: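 ADP-Glo luminescence reports ADP formed by 4 nM Yes1 phosphorylating poly(E4Y) (0.3 mg/mL) with 0.1 mM ATP for 60 min at room temperature, following 20 min compound preincubation; normalised between DMSO wells with and without enzyme.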

[6] = qHTS for small molecule inhibitors of Yes1 kinase: Counter Assay (AID 686950); conditions: series mostly up to 76.9 µM;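 note: no kinase present so only ADP-Glo detection of a fixed ADP amount is tested; luminescence from ADP-Glo reporting ADP in a fixed ATP and ADP mixture; 0% = DMSO wells with ATP plus ADP and -100% = ATP-only wells without ADP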
Excerpt: The Src family of non-receptor protein tyrosine kinases contains nine members, including Yes1, Src, Fyn, Lyn, and […]. These kinases have important roles in a variety of cellular functions, such as cell proliferation, survival, and differentiation. Src, the most well characterized member of this family, has been previously identified as a proto-oncogene. […] In melanoma, it has been shown that Yes1, and not other family members, such as Src, is functionally involved in the malignant phenotype. Additionally, a recent study examining the downregulation of Yes1 by shRNA found significant effects on cell survival/growth for basal-like and Her2-positive breast cancers. Despite the potential for Yes1 to be a target for the above-described cancers, there are very few reports on the identification of potent and selective inhibitors of Yes1 kinase. […]
Two microliter of buffer (columns 1-48) are dispensed into Greiner, white solid-bottom 1536-well assay plates. […] The amount of ADP is then quantified by the ADP-Glo Kit (Promega, Madison, WI). First, 2 uL of the first kit reagent is added, and the reaction is incubated for 45 minutes; then, 4 uL of the second kit reagent are added and the reaction is incubated for 30 minutes at which time the luminescence is read on a Viewlux plate reader (Perkin-Elmer, Waltham, MA). […]

[7] = biological target: Nuclear receptor ROR-gamma (Homo sapiens) (UniProt P51449); experiment: qHTS assay for small molecule antagonists of the retinoid-related orphan receptor gamma (ROR-gamma) signaling pathway (AID 651802); conditions: ROR-gamma antagonist cell reporter assay; series mostly up to 92.2 µM;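 note: CHO cells with doxycycline-induced ROR-gamma expression; luciferase reporter luminescence driven by ROR response element; % is set by controls: 0 for no effect and ±100 for the full control effect; nearly all actives have a fitted effect of over 60% in size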
Summary of the method: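 Luminescence (One-Glo, 30 min RT) measured 16 h after compound addition and doxycycline induction at 37C. Reporter: RORE-luciferase under TET-inducible ROR-gamma in CHO cells.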

[8] = qHTS assay for small molecule agonists of the antioxidant response element (ARE) signaling pathway measured by Nrf2-dependant transcriptional activity (AID 720636; active = well fitted curve in the direction sought with a large enough effect in the repeat runs; an effect the other way counts as inactive or inconclusive;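 note: HepG2 cells with an ARE-driven luciferase reporter; % of control where 0% means no effect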); conditions: ARE-luc HepG2, Nrf2 luciferase reporter, 16 h; series mostly up to 92.4 µM
Summary of the method: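 Reporter gene assay, HepG2 ARE-luc: 16 hr compound, 37 C, 5% CO2; read-out luciferase luminescence.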

[9] = qHTS assay for small molecule antagonists of the retinoid-related orphan receptor gamma (ROR-gamma) signaling pathway - cell viability counter screen (AID 720652; active = well fitted curve in the direction sought with a large enough effect in the repeat runs; an effect the other way counts as inactive or inconclusive;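 note: CHO reporter cells with doxycycline-induced ROR-gamma expression; compound exposure lasted 16 hr before ATP read; % is set by controls: 0 for no effect and ±100 for the full control effect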); conditions: RORgamma reporter cell line viability counter screen; series mostly up to 92.2 µM
Summary of the method: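 Cytotoxicity counter screen: intracellular ATP (CellTiter-Glo luminescence) measured in the doxycycline-induced CHO RORE-luciferase reporter line after 16 hr compound exposure at 37 C, 5% CO2.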

[10] = qHTS assay for small molecule agonists of the antioxidant response element (ARE) signaling pathway measured by Nrf2-dependant transcriptional activity - cell viability counter screen (AID 720653; active = well fitted curve in the direction sought with a large enough effect in the repeat runs; an effect the other way counts as inactive or inconclusive; note: % is set by controls: 0 for no effect and ±100 for the full control effect); conditions: ARE-bla HepG2 viability, CellTiter-Glo ATP luminescence, 16 h; stronger effect = lower value
Summary of the method: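 Cytotoxicity counter screen: intracellular ATP quantified by CellTiter-Glo luminescence in the same ARE-bla HepG2 plates, after 16 h compound exposure and a 2 h beta-lactamase substrate step.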

Chain of Arylsulfatase A (Homo sapiens) (P15289 whole entry, looked up): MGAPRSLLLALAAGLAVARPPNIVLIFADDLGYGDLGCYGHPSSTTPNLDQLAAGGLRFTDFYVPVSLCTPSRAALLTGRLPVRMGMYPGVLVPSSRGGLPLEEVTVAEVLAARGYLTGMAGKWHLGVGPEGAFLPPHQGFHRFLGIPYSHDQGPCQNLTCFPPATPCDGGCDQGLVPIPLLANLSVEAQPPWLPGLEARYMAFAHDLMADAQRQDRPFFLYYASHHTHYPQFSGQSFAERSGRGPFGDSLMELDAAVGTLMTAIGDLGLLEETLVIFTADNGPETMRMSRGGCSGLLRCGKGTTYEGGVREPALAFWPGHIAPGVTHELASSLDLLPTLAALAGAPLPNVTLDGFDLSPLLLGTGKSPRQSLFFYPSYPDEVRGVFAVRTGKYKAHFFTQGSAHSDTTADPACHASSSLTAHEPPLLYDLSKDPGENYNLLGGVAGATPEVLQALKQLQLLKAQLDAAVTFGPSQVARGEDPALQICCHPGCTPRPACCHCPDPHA
Chain of Nuclear receptor ROR-gamma (Homo sapiens) (P51449 whole entry, looked up): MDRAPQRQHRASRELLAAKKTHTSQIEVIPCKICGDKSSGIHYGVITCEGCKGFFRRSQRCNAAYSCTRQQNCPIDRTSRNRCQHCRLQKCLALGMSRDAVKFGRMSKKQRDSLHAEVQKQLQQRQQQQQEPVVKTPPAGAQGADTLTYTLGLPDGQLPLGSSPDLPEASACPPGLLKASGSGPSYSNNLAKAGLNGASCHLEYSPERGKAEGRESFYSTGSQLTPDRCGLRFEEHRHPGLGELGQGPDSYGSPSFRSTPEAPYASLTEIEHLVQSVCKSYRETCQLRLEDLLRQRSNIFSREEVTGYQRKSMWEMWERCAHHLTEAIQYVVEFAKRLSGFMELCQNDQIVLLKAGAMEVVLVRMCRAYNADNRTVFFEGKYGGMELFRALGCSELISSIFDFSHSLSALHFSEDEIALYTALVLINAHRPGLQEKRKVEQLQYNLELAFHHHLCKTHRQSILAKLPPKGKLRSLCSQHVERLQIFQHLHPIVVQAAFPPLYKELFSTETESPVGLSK
Chain of Tyrosine-protein kinase Yes (Homo sapiens) (P07947 whole entry, looked up): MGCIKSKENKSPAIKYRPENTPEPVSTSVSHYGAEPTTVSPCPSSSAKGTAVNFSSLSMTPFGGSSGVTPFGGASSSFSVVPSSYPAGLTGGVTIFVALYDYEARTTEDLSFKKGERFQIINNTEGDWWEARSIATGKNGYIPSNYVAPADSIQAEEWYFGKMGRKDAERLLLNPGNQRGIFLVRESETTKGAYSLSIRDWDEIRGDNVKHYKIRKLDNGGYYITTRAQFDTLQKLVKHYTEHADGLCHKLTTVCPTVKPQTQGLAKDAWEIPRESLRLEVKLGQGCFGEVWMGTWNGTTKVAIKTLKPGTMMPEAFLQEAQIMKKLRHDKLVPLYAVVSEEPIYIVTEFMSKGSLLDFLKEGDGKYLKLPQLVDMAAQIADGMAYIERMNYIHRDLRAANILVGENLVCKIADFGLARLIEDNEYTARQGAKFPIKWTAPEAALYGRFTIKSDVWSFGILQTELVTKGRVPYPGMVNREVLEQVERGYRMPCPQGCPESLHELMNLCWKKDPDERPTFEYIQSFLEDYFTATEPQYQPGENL

O=c1ccc2c(OCCCCc3ccccc3)c3ccoc3cc2o1
inactive: Potency [1] | outcome [2] | Potency [3] | Potency [4]

N[C@@H](CCC(=O)N[C@H](CSN=O)C(=O)NCC(=O)O)C(=O)O
inactive: Potency [1] | outcome [2] | Potency [3]

Cc1nc(N=Nc2ccc(S(=O)(=O)O)cc2S(=O)(=O)O)c(COP(=O)(O)O)c(C=O)c1O
inactive: Potency [1] | outcome [2] | Potency [3] | Potency [4]

CCCC[C@@]1(C2CCCC2)Cc2cc(OCC(=O)O)c(Cl)c(Cl)c2C1=O
inactive: Potency [1] | outcome [2]

NCCCNCCCCNCCCN
inactive: Potency [1] | outcome [2] | Potency [3]

COc1cc(C(O)CO)ccc1O (stereo not drawn)
inactive: Potency [1] | outcome [2] | Potency [3] | Potency [4]

N[C@H]1CONC1=O
inactive: Potency [1]

CC1=C(C(=O)O)N2C(=O)[C@@H](NC(=O)C(N)C3=CCC=CC3)[C@H]2SC1 (stereo partly drawn)
inactive: Potency [1] | outcome [2] | Potency [3]

N#C/C(=C\c1ccc(O)c(O)c1)C(=O)NCCCNC(=O)/C(C#N)=C/c1ccc(O)c(O)c1
inactive: Potency [1] | outcome [2] | Potency [3]

CN(C)S(=O)(=O)c1ccc2c(c1)/C(=C/c1cc3c([nH]1)CCCC3)C(=O)N2
active: Potency [5] 0.0972 µM
inactive: outcome [6] | outcome [2] | Potency [3]

CCCn1c(=O)c2c(ncn2C)n(CCC)c1=O
inactive: Potency [1] | outcome [2] | Potency [3]

CCCCCCCCCCC(C)(C)C(=O)Nc1c(OC)cc(OC)cc1OC
inactive: Potency [1] | outcome [2] | Potency [3]

COc1ccc2c(c1)CCC1C2CC[C@@]2(C)C1CC[C@@H]2NCCCCCCN1C(=O)C=CC1=O (stereo partly drawn)
inactive: Potency [1] | outcome [2] | Potency [3]

CC1CNCCN1S(=O)(=O)c1cccc2cnccc12 (stereo not drawn)
inactive: Potency [1] | outcome [2]

CC(=O)C(C)=O
inactive: outcome [7] | outcome [2] | Potency [3] | outcome [8] | outcome [9] | max response [10] -2.25%

CCCCCCCCCCCCCCCCCCOC[C@H](COP(=O)([O-])OCC[N+](C)(C)C)OC
inactive: Potency [1] | outcome [2] | Potency [3] | Potency [4]

Nc1ccc(-c2ccc3ccccc3n2)cc1
inactive: Potency [1] | outcome [2] | Potency [3]

CC(C)Cn1c(=O)n(C)c(=O)c2[nH]cnc21
inactive: Potency [1] | outcome [2] | Potency [3]

O=C(O)c1cc2cc(F)ccc2[nH]1
inactive: Potency [1] | outcome [2] | Potency [3]

COC(=O)C(N)Cc1ccc(Cl)cc1 (stereo not drawn)
inactive: Potency [1] | outcome [2] | Potency [3] | Potency [4]

CC(N)=O
inactive: Potency [1] | outcome [2] | Potency [3]

COc1cc2c(CCNC(C)=O)c[nH]c2cc1O
inactive: outcome [2]
active: Potency [1] 37.9 µM

COc1cc(C(O)C(=O)O)ccc1O (stereo not drawn)
inactive: Potency [1] | outcome [2] | Potency [3]

CN1CCN(c2nc3cc(C(F)(F)F)ccc3n3cccc23)CC1
inactive: Potency [1] | outcome [2] | Potency [3]

c1ccc2nc(C3=NCCN3)ccc2c1
inactive: Potency [1] | outcome [2] | Potency [3]

CNC(=O)c1cc2c(cn1)[nH]c1ccccc12
inactive: Potency [1] | outcome [2] | Potency [3]

CN1CC(O)C(O)C(O)C1CO (stereo not drawn)
inactive: Potency [1] | outcome [2] | Potency [3]

Cn1cc(C(=O)OCC2CCN(CCNS(C)(=O)=O)CC2)c2ccccc21
inactive: Potency [1] | outcome [2] | Potency [3]

CCCCOc1cc(CC2CNC(=O)N2)ccc1OC (stereo not drawn)
inactive: Potency [1] | outcome [2] | Potency [3] | Potency [4]

NCCCCN=C(N)N
inactive: Potency [1] | outcome [2] | Potency [3]

NC1CONC1=O (stereo not drawn)
inactive: Potency [1]

NCC(O)c1ccc(O)c(O)c1 (stereo not drawn)
inactive: Potency [1]

Cc1ccc([N+](=O)[O-])cc1S(=O)(=O)N(C)C
inactive: Potency [1] | outcome [2] | Potency [3]

CCCCCCN(CCCCCC)C(=O)Cc1c(-c2ccc(F)cc2)[nH]c2ccccc12
inactive: Potency [1] | outcome [2] | Potency [3]

NC(=O)c1ccccc1
inactive: outcome [7] | Potency [1] | Potency [3] | Potency [4] | outcome [8] | outcome [9] | max response [10] -5%

COCc1nc2c([nH]1)c(=O)n(C)c(=O)n2CC(C)C
inactive: Potency [1] | outcome [2] | Potency [3]

CC(N)(Cc1ccc(O)cc1)C(=O)O (stereo not drawn)
inactive: Potency [1]

CCSC(=N)N
inactive: Potency [1] | outcome [2] | Potency [3]

O=C(O)C1=CCCN(CCON=C(c2ccccc2)c2ccccc2)C1
inactive: Potency [1] | outcome [2] | Potency [3] | Potency [4]

c1ccc(C(NCCNC(c2ccccc2)c2ccccc2)c2ccccc2)cc1
inactive: Potency [1] | outcome [2] | Potency [3] | Potency [4]

COc1cc(CC(=O)O)ccc1O
inactive: Potency [1] | outcome [2] | Potency [3] | Potency [4]

Cn1cc(C(F)(F)F)nc1-c1ccc(OCC(O)CNCCOc2ccc(O)c(C(N)=O)c2)cc1 (stereo not drawn)
inactive: Potency [1] | outcome [2] | Potency [3] | Potency [4]

O=c1[nH]c2ccccc2c2ccccc12
inactive: Potency [1] | outcome [2] | Potency [3] | Potency [4]

CN1CCc2cc(Cl)c(O)cc2[C@@H](c2ccccc2)C1
inactive: Potency [1] | outcome [2] | Potency [3] | Potency [4]

COc1ccccc1N1CCN(CCCCNC(=O)c2ccc3ccccc3c2)CC1
inactive: Potency [1] | outcome [2] | Potency [3] | Potency [4]

Cn1c(=O)[nH]c2ncn(C)c2c1=O
inactive: Potency [1] | outcome [2] | Potency [3] | Potency [4]

N=S(=O)(O)Cc1noc2ccccc12
inactive: Potency [1] | outcome [2] | Potency [3] | Potency [4]

— PubChem BioAssay (NCATS)
